# Source: publication PMC7862700, “An all-to-all approach to the identification of sequence-specific readers for epigenetic DNA modifications on cytosine”
# Key:
# Assay in all cases: DAPPL (digital affinity profiling via proximity ligation, sequencing); 10 mM Tris-HCl pH 7.5, 50 mM NaCl, 1 mM DTT, 4% glycerol, room temperature, 30 min; GST-TFs on glutathione beads, 16-mer random dsDNA library, 0.1% formaldehyde crosslink after washing; high values mean tight binding
# [1] = molecular target: T1, FLI1 (Homo sapiens, UniProt Q01543 1-452); conditions: protein: recombinant; tags: N-terminal GST; dsDNA, one strand shown
# T1 sequence: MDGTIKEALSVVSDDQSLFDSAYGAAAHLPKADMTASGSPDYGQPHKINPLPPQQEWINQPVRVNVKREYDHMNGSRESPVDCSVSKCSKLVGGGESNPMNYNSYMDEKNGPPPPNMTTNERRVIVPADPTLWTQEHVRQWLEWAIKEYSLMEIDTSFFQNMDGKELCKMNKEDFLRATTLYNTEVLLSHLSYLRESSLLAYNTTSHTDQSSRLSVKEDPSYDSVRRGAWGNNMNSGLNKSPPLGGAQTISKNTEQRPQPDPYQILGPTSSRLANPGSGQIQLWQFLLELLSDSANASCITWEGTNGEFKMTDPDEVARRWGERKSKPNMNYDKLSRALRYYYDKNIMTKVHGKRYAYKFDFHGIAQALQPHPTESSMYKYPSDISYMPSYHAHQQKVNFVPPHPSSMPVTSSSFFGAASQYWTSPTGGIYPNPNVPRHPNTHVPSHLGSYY
# Method in brief: (§1)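 In yeast, human transcription factors were expressed with a GST fusion, then pulled down on glutathione beads and given DNA barcodes. Pooled with a tag-only sample, they were exposed to 200 nmole of a 16-mer random double-stranded DNA library (Tris/NaCl/DTT/glycerol buffer, room temperature, 30 min), washed, crosslinked with 0.1% formaldehyde, proximity-ligated using BsaI/T4 ligase for 1 h at 37 °C, PCR-amplified and read on an Illumina NextSeq500. Each hexamer's frequency of reads for a factor, divided by the matching frequency for the tag-only sample, gives the binding signal.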
# [2] = molecular target: T2, ELK1 (Homo sapiens, UniProt P19419 1-428); conditions: protein: recombinant; tags: N-terminal GST; dsDNA, one strand shown
# T2 sequence: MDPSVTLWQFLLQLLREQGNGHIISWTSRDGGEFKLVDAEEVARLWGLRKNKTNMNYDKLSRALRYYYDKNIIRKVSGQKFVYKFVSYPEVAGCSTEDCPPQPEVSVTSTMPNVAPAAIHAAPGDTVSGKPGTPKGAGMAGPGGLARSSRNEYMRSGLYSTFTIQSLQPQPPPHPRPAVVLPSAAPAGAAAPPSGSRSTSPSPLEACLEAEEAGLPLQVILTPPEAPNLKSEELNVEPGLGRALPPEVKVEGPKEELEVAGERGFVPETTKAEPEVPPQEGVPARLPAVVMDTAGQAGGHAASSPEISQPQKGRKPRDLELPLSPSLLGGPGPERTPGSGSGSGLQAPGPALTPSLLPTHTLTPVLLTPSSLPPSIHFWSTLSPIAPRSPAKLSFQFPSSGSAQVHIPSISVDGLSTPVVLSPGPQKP
# Method in brief: as §1
# [3] = molecular target: T3, GABPA (Homo sapiens, UniProt Q06546 1-454); conditions: protein: recombinant; tags: N-terminal GST; dsDNA, one strand shown
# T3 sequence: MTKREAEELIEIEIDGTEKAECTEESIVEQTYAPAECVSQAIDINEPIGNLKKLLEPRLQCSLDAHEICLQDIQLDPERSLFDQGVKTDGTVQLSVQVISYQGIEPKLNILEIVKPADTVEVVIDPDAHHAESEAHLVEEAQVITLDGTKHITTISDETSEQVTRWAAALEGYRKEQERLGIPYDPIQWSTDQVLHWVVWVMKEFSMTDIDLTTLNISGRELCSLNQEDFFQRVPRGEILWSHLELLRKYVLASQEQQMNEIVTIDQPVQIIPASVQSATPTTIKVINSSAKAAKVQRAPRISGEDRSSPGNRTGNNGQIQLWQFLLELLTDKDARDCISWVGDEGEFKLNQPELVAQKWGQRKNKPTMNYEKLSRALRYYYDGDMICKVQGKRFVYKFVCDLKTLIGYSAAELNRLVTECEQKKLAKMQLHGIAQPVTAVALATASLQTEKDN
# Method in brief: as §1
# [4] = molecular target: T4, ERG (Homo sapiens, UniProt P11308 1-479); conditions: protein: recombinant; tags: N-terminal GST; dsDNA, one strand shown
# T4 sequence: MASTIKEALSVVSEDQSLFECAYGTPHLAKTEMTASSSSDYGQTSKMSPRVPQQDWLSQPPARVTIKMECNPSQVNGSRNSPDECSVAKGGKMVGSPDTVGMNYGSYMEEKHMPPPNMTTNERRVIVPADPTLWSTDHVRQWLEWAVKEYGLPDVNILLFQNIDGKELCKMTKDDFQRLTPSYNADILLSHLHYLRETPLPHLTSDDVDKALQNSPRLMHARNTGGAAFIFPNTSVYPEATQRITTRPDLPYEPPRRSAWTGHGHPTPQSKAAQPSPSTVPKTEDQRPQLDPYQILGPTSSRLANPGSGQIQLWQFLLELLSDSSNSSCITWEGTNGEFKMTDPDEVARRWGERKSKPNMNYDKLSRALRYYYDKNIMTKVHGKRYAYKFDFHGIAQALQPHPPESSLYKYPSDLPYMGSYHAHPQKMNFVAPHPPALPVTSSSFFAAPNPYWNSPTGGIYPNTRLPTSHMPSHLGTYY
# Method in brief: as §1
# [5] = molecular target: ELF1 (Homo sapiens, UniProt P32519 1-619); conditions: protein: recombinant; tags: N-terminal GST; dsDNA, one strand shown
# Method in brief: as §1
# [6] = molecular target: T5, EHF (Homo sapiens, UniProt Q9NZC4 1-300); conditions: protein: recombinant; tags: N-terminal GST; dsDNA, one strand shown
# T5 sequence: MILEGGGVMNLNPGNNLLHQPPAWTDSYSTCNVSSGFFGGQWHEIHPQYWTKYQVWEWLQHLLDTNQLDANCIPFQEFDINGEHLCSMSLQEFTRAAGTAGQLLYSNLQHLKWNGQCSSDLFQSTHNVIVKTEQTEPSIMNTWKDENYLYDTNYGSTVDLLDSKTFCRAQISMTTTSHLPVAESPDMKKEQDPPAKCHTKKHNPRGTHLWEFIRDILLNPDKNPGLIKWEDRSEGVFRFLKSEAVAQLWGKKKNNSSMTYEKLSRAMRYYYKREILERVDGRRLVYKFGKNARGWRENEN
# Method in brief: as §1
# [7] = molecular target: SPI1 (Homo sapiens, UniProt P17947 1-270); conditions: protein: recombinant; tags: N-terminal GST; dsDNA, one strand shown
# Method in brief: as §1
# [8] = molecular target: SPIB (Homo sapiens, UniProt Q01892 1-262); conditions: protein: recombinant; tags: N-terminal GST; dsDNA, one strand shown
# Method in brief: as §1
# [9] = molecular target: T6, FEV (Homo sapiens, UniProt Q99581 1-238); conditions: protein: recombinant; tags: N-terminal GST; dsDNA, one strand shown
# T6 sequence: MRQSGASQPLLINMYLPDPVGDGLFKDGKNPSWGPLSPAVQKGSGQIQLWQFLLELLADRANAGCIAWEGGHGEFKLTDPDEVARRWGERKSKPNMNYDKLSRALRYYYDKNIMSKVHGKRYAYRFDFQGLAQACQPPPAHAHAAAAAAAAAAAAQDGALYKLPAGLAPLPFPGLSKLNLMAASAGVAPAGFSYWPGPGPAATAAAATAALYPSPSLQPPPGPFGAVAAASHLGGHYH
# Method in brief: as §1
# [10] = molecular target: ETV5 (Homo sapiens, UniProt P41161 1-510); conditions: protein: recombinant; tags: N-terminal GST; dsDNA, one strand shown
# Method in brief: as §1
# [11] = molecular target: HSF1 (Homo sapiens, UniProt Q00613 1-529); conditions: protein: recombinant; tags: N-terminal GST; chain copies: 3; dsDNA, one strand shown
# Method in brief: as §1
# [12] = molecular target: ELF4 (Homo sapiens, UniProt Q99607 1-663); conditions: protein: recombinant; tags: N-terminal GST; dsDNA, one strand shown
# Method in brief: as §1
# [13] = molecular target: T7, ELK4 (Homo sapiens, UniProt P28324-2 1-405); conditions: protein: recombinant; tags: N-terminal GST; dsDNA, one strand shown
# T7 sequence: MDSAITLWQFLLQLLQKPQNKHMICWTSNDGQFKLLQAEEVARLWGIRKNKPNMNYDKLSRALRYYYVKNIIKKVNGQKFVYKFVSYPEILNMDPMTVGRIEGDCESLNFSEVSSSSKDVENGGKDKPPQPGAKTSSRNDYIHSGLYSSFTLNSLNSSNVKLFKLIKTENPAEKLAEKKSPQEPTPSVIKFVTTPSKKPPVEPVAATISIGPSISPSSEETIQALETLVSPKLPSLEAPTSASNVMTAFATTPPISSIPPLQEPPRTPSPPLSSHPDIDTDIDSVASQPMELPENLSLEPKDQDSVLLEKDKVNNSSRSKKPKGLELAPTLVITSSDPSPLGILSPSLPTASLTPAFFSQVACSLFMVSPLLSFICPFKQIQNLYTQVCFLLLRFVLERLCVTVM
# Method in brief: as §1
# [14] = molecular target: T8, ETV2 (Homo sapiens, UniProt O00321 1-342); conditions: protein: recombinant; tags: N-terminal GST; dsDNA, one strand shown
# T8 sequence: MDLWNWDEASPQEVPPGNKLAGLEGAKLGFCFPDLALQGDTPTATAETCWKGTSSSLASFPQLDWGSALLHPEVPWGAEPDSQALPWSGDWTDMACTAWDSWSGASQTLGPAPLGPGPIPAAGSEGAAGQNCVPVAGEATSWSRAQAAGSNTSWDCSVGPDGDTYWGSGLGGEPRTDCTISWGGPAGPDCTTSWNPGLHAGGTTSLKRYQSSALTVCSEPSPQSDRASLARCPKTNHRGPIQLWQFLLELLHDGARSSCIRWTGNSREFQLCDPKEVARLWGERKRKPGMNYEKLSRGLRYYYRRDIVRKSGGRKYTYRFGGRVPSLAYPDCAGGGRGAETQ
# Method in brief: as §1
# [15] = molecular target: T9, ELF3 (Homo sapiens, UniProt P78545 1-371); conditions: protein: recombinant; tags: N-terminal GST; dsDNA, one strand shown
# T9 sequence: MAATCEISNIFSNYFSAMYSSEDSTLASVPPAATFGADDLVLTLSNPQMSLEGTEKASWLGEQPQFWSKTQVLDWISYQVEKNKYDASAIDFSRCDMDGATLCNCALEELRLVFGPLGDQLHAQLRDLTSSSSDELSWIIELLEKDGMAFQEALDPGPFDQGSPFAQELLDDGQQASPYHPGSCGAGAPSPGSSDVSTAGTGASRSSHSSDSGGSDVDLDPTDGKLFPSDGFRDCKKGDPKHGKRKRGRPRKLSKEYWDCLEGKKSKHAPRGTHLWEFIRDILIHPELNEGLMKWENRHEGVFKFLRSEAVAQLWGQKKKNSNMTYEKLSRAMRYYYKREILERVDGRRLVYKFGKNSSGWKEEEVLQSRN
# Method in brief: as §1
# [16] = molecular target: ETV1 (Homo sapiens, UniProt P50549 1-477); conditions: protein: recombinant; tags: N-terminal GST; dsDNA, one strand shown
# Method in brief: as §1
# ETV5, sequence (P41161 whole entry): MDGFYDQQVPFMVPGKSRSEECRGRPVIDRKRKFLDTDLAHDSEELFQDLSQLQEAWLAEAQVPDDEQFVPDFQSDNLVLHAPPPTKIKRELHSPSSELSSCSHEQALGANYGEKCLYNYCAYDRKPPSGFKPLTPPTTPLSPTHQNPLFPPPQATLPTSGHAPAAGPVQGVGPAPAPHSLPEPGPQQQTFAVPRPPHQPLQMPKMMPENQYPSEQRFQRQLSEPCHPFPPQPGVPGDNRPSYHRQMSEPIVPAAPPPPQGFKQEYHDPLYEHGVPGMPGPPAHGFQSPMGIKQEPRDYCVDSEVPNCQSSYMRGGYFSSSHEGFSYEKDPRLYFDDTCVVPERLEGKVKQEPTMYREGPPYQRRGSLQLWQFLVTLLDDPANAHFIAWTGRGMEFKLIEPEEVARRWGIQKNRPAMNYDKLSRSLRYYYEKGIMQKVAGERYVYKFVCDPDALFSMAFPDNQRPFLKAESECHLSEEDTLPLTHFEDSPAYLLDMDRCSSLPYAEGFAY
# ELF4, sequence (Q99607 whole entry): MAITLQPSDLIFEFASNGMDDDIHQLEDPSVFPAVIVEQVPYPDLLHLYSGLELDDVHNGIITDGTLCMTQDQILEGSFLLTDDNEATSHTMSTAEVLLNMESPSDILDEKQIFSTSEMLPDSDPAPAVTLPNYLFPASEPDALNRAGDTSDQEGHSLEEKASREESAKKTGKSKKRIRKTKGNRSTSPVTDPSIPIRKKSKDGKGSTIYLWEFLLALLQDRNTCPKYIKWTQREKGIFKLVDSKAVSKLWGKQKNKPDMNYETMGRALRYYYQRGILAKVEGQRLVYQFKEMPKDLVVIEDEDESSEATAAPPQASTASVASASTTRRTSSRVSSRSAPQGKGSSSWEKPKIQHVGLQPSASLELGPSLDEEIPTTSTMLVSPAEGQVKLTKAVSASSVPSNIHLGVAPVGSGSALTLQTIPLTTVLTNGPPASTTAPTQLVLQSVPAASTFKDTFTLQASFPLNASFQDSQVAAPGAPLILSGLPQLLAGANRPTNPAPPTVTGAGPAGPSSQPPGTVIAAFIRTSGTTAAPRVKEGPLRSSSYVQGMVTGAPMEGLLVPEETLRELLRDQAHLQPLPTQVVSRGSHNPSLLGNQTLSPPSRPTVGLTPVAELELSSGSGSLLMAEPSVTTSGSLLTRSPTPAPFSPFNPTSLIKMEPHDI
# ELF1, sequence (P32519 whole entry): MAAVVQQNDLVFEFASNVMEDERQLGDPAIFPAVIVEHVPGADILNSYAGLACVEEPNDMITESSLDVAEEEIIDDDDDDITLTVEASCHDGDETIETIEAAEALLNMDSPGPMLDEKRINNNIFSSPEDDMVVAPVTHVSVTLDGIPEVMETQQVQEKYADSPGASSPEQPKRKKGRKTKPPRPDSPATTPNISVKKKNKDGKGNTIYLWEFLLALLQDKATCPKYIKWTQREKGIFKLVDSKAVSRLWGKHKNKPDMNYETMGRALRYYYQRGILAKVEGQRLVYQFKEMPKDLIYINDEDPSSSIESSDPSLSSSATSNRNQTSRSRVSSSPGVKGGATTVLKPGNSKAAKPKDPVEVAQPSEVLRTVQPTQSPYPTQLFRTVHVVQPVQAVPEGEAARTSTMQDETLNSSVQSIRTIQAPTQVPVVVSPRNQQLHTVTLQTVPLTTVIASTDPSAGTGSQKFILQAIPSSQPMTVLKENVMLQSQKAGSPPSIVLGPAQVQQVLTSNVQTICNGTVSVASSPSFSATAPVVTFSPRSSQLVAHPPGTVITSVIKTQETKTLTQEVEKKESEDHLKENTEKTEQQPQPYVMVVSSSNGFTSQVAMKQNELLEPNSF
# ETV1, sequence (P50549 whole entry): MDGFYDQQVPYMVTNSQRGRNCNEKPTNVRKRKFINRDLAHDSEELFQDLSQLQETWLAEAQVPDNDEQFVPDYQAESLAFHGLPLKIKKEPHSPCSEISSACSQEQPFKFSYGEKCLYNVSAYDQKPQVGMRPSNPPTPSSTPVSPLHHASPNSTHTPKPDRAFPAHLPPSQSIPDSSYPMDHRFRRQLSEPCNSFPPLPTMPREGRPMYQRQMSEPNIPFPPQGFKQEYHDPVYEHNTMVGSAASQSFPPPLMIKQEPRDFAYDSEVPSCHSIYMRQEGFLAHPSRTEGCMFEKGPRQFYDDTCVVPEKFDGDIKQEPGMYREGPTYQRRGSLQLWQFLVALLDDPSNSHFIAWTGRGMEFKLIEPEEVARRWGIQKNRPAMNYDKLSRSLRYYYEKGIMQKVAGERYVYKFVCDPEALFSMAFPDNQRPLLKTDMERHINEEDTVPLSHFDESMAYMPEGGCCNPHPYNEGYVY
# HSF1, sequence (Q00613 whole entry): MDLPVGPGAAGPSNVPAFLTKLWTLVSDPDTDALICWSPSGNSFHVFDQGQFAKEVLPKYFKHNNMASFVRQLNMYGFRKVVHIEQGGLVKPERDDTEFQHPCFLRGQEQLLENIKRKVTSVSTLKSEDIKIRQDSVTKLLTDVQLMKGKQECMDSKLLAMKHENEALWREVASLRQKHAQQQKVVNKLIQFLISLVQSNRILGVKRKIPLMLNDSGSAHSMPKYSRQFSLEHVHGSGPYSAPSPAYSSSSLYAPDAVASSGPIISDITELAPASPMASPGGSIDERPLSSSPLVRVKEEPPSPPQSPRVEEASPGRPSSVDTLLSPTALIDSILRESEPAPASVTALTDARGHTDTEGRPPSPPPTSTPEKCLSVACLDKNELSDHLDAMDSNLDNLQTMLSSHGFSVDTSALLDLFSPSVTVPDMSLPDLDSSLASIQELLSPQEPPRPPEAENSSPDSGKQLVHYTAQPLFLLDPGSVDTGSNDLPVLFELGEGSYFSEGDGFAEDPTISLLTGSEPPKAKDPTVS
# SPIB, sequence (Q01892 whole entry): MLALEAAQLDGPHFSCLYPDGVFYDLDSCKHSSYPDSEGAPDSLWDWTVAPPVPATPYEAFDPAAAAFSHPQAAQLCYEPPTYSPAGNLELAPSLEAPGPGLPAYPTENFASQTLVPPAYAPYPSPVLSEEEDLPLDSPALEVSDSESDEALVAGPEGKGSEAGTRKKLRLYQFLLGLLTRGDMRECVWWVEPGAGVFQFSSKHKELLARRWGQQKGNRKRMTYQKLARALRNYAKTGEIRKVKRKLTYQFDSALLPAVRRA
Sequence,binding signal [1],binding signal [2],binding signal [3],binding signal [4],binding signal [5],binding signal [6],binding signal [7],binding signal [8],binding signal [9],binding signal [10],binding signal [11],binding signal [12],binding signal [13],binding signal [14],binding signal [15],binding signal [16]
TGACGA,"1.06 fold enrichment (6-mer frequency, TF over GST control)","1.12 fold enrichment (6-mer frequency, TF over GST control)","1.21 fold enrichment (6-mer frequency, TF over GST control)","1.07 fold enrichment (6-mer frequency, TF over GST control)","1.14 fold enrichment (6-mer frequency, TF over GST control)","1.04 fold enrichment (6-mer frequency, TF over GST control)","1.03 fold enrichment (6-mer frequency, TF over GST control)","1.17 fold enrichment (6-mer frequency, TF over GST control)","1.05 fold enrichment (6-mer frequency, TF over GST control)","1.13 fold enrichment (6-mer frequency, TF over GST control)","1.01 fold enrichment (6-mer frequency, TF over GST control)","1.11 fold enrichment (6-mer frequency, TF over GST control)","1.18 fold enrichment (6-mer frequency, TF over GST control)","1.15 fold enrichment (6-mer frequency, TF over GST control)","1.08 fold enrichment (6-mer frequency, TF over GST control)","1.04 fold enrichment (6-mer frequency, TF over GST control)"
GAACCA,"1.02 fold enrichment (6-mer frequency, TF over GST control)","1.05 fold enrichment (6-mer frequency, TF over GST control)","1.05 fold enrichment (6-mer frequency, TF over GST control)",,"1.05 fold enrichment (6-mer frequency, TF over GST control)","1.08 fold enrichment (6-mer frequency, TF over GST control)",,,,"1.02 fold enrichment (6-mer frequency, TF over GST control)","1.03 fold enrichment (6-mer frequency, TF over GST control)","1.02 fold enrichment (6-mer frequency, TF over GST control)","1.06 fold enrichment (6-mer frequency, TF over GST control)","1.02 fold enrichment (6-mer frequency, TF over GST control)","1.09 fold enrichment (6-mer frequency, TF over GST control)","1 fold enrichment (6-mer frequency, TF over GST control)"
